From PubChem BioAssay (NCATS)
Results filed as inconclusive are left out. Activity calls are given as the source filed them. Calls follow the shape of the dose curve; as a rule, active = well fitted curve in the direction sought with a large enough effect; inconclusive = small, poorly fitted or top-dose-only effect, or another doubt; inactive = no such curve, though single readings can be large; an effect the other way counts as inactive or inconclusive.

Assays:
[1] = test system: HACAT; assay: qHTS assay to identify novel small-molecules to repurpose for Merkel cell carcinoma treatment (AID 1296009); conditions: MCC and control cell lines, CellTiter-Glo viability, 72 h; at 44.8 µM (top of the series) unless noted; also: nearly all actives have a fitted effect of over 60% in size
In short: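 Luminescence from CellTiter-Glo, read 10 min after addition at room temperature, reported viability following a 72 hr, 37 degree celsius treatment with NPC or MIPE compounds in titration; values normalized to plate controls.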

[2] = test system: C33A; assay: Primary qHTS to identify gynecologic anti-cancer compounds using libraries of approved drugs and bioactive compounds (AID 1345084); conditions: Gynecologic cancer cell panel viability, ATPlite luminescence, 48 h; series mostly up to 57.5 µM; also: % is scaled to controls: 0 for no effect and ±100 for the full control effect; nearly all actives have a fitted effect of over 55% in size
In short: (§1)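 Luminescence from the ATPlite ATP-monitoring reagent indicates viable cell number; lower signal means cytotoxicity. Cells received compound 16 h after seeding and were exposed for 48 h across five concentrations.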

[3] = test system: CAOV3; assay: as above; conditions: Gynecologic cancer cell panel viability, ATPlite luminescence, 48 h; series mostly up to 57.5 µM
In short: as §1

[4] = test system: CASKI; assay: as above; conditions: Gynecologic cancer cell panel viability, ATPlite luminescence, 48 h; series mostly up to 57.5 µM
In short: as §1

[5] = test system: Es-2; assay: as above; conditions: Gynecologic cancer cell panel viability, ATPlite luminescence, 48 h; series mostly up to 57.5 µM
In short: as §1

[6] = test system: HeLa; assay: as above; conditions: Gynecologic cancer cell panel viability, ATPlite luminescence, 48 h; series mostly up to 57.5 µM
In short: as §1

[7] = test system: Hek293T; assay: as above; conditions: Gynecologic cancer cell panel viability, ATPlite luminescence, 48 h, control line for the selectivity index; series mostly up to 57.5 µM
In short: as §1

[8] = test system: JEG-3; assay: as above; conditions: Gynecologic cancer cell panel viability, ATPlite luminescence, 48 h; series mostly up to 57.5 µM
In short: as §1

[9] = test system: OV90; assay: as above; conditions: Gynecologic cancer cell panel viability, ATPlite luminescence, 48 h; series mostly up to 57.5 µM
In short: as §1

[10] = test system: PA-1; assay: as above; conditions: Gynecologic cancer cell panel viability, ATPlite luminescence, 48 h; series mostly up to 57.5 µM
In short: as §1

[11] = test system: SKOV3; assay: as above; conditions: Gynecologic cancer cell panel viability, ATPlite luminescence, 48 h; series mostly up to 57.5 µM
In short: as §1

[12] = test system: Tov-21-G; assay: as above; conditions: Gynecologic cancer cell panel viability, ATPlite luminescence, 48 h; series mostly up to 57.5 µM
In short: as §1

[13] = test system: Tov112D; assay: as above; conditions: Gynecologic cancer cell panel viability, ATPlite luminescence, 48 h; series mostly up to 57.5 µM
In short: as §1

CC/C=C\C(O)C(O)C1=C(C)C(=O)C2(O1)C(=O)NC(OC)(C(=O)c1ccccc1)C2O (centres undefined)
inactive: outcome [1] inactive [at 17.4 µM] | Potency [2] | Potency [3] | outcome [4] | Potency [5] | Potency [6] | Potency [7] | Potency [8] | Potency [9] | Potency [10] | Potency [11] | Potency [12] | Potency [13]

CC(=O)NC(C(=O)OC1CCC(C)(C)C2CC=C3C(=O)OCC3C12C)C(C)C (centres undefined)
inactive: outcome [1] | Potency [2] | Potency [3] | outcome [4] | Potency [5] | Potency [6] | Potency [7] | Potency [8] | Potency [9] | Potency [10] | Potency [11] | Potency [12] | Potency [13]

O=C(c1c2ccccc2cc2ccccc12)N1CCC(N2CCC[C@@H](C(=O)N3CCOCC3)C2)CC1
inactive: outcome [1] | Potency [2] | Potency [3] | outcome [4] | Potency [5] | Potency [6] | Potency [7] | Potency [8] | Potency [9] | Potency [10] | Potency [11] | Potency [12] | Potency [13]

C=C1CCC2C(C)(C)CC(O)CC2(C)C1CCC(C)CC(=O)O (centres undefined)
inactive: outcome [1] | Potency [2] | Potency [3] | outcome [4] | Potency [5] | Potency [6] | Potency [7] | Potency [8] | Potency [9] | Potency [10] | Potency [11] | Potency [12] | Potency [13]

COc1cc(/C=C/C(=O)O[C@@H]2C[C@](O)(C(=O)O)C[C@@H](O)[C@H]2O)ccc1O
inactive: outcome [1] | Potency [2] | Potency [3] | outcome [4] | Potency [5] | Potency [6] | Potency [7] | Potency [8] | Potency [9] | Potency [10] | Potency [11] | Potency [12] | Potency [13]

COc1cc(O)cc2c1C(=O)OC(C)CCCCCCC2 (centres undefined)
inactive: outcome [1] | Potency [2] | Potency [3] | outcome [4] | Potency [5] | Potency [6] | Potency [7] | Potency [8] | Potency [9] | Potency [10] | Potency [11] | Potency [12] | Potency [13]

CC1C(O)C(O)C2C(C(=O)OCCc3ccc(O)cc3)=COC(O[C@@H]3O[C@H](CO)[C@@H](O)[C@H](O)[C@H]3O)C12 (some centres undefined)
inactive: outcome [1] inactive [at 17.4 µM] | Potency [2] | Potency [3] | outcome [4] | Potency [5] | Potency [6] | Potency [7] | Potency [8] | Potency [9] | Potency [10] | Potency [11] | Potency [12] | Potency [13]

O=C(O)CC1CCC(c2ccc(-c3ccc(Nc4ccc(C(F)(F)F)nc4)cn3)cc2)CC1 (centres undefined)
inactive: outcome [1] | Potency [2] | Potency [3] | outcome [4] | Potency [5] | Potency [6] | Potency [7] | Potency [8] | Potency [9] | Potency [10] | Potency [11] | Potency [12] | Potency [13]

CC1OC(OC2C(OC3C(O[C@H]4CC[C@@]5(C)C(CC[C@]6(C)C5C(=O)CC5=C7CC(C)(C)CC(O)[C@]7(C)CC[C@]56C)C4(C)C)OC(C(=O)O)C(O)C3O)OCC(O)C2O)C(O)C(O)C1O (some centres undefined)
inactive: outcome [1] inactive [at 9.27 µM] | activity change, negative = cytotoxicity [2] 2.35% [at 11.6 µM] | activity change, negative = cytotoxicity [3] 18.5% [at 11.6 µM] | activity change, negative = cytotoxicity [4] 14.8% [at 11.6 µM] | activity change, negative = cytotoxicity [5] -7.45% [at 11.6 µM] | activity change, negative = cytotoxicity [6] 0.531% [at 11.6 µM] | activity change, negative = cytotoxicity [7] -3% [at 11.6 µM] | activity change, negative = cytotoxicity [8] -0.413% [at 11.6 µM] | activity change, negative = cytotoxicity [9] -4.22% [at 11.6 µM] | activity change, negative = cytotoxicity [10] 14.2% [at 11.6 µM] | activity change, negative = cytotoxicity [11] 29.3% [at 11.6 µM] | activity change, negative = cytotoxicity [12] 4.68% [at 11.6 µM] | activity change, negative = cytotoxicity [13] 3.63% [at 11.6 µM]

C=C1C(=O)O[C@@H]2CC(C)=C([C@@H](C)CCCOC(C)=O)[C@@H](O)[C@H]12
inactive: outcome [1] | Potency [2] | Potency [3] | outcome [4] | Potency [5] | Potency [6] | Potency [7] | Potency [8] | Potency [9] | Potency [10] | Potency [11] | Potency [12] | Potency [13]

CC(=O)OC/C(=C/C(=O)O)CC[C@@H]1C(CO)=CC[C@@H]2C(C)(C)CCC[C@@]12C
inactive: outcome [1] | Potency [2] | Potency [3] | outcome [4] | Potency [5] | Potency [6] | Potency [7] | Potency [8] | Potency [9] | Potency [10] | Potency [11] | Potency [12] | Potency [13]

CC1(C)CC=C(C#Cc2ccccc2)c2cc(/C=C/c3ccc(C(=O)O)cc3)ccc21
inactive: outcome [1] | Potency [2] | Potency [3] | outcome [4] | Potency [5] | Potency [6] | Potency [7] | Potency [8] | Potency [9] | Potency [10] | Potency [11] | Potency [12] | Potency [13]

COC(=O)C(CC1(OC(=O)C(C)C)c2ccccc2N2C(=O)C(C)(C)N(O)C21)n1cnc2ccccc2c1=O (centres undefined)
inactive: outcome [1] inactive [at 17.4 µM] | Potency [2] | Potency [3] | outcome [4] | Potency [5] | Potency [6] | Potency [7] | Potency [8] | Potency [9] | Potency [10] | Potency [11] | Potency [12] | Potency [13]
